Measurements as given in PubChem BioAssay AID1347076 (National Center for Advancing Translational Sciences (NCATS), 2019).
Screen size: about 400,000 compounds; about 13,000 (3.2%) were called active. About 18% were inconclusive and are not listed. The list comes from a sample in which actives are over-represented; it also holds similar structures and randomly drawn compounds. Values without a mark were called inactive. Calls follow the shape of the dose curve; as a rule, active = well fitted cell-killing curve with a large enough effect; inconclusive = small, poorly fitted or top-dose-only effect, or effect the other way; inactive = flat fitted curve, though single readings scatter.

Test: qHTS assay for MDR1-selective chemotherapeutics: Primary screen using the drug-selected MDR subline cells KB-V1; also: nearly all actives have a fitted effect of over 60% in size
Settings: KB-V1 MDR cells viability, CellTiter-Glo, 72 h; series mostly up to 46.1 µM; activity change, negative = cytotoxicity: at the top concentration
Summary of the method: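 KB-V1, DMEM (no phenol red) + 10% FBS; cpd pin-transferred, titration series; 72 h, 37 degrees C; CellTiter-Glo, luminescence. Data normalized, curve-fit.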
% is scaled to controls: 0 for no effect and ±100 for the full control effect; potency is read from the fitted curve at half-maximal effect.

Compound | activity change, negative = cytotoxicity | Potency
Cc1csc[n+]1CCC1CCCCC1 | 5.44% | 
CC(=O)Nc1ccc(CNc2nc(NCCN(C)C)nc3cc(-c4ccccc4)sc23)cc1 | 16.7% | 
Cc1ccc(Cn2c(=O)n(Cc3nc(-c4ccccc4)no3)c(=O)c3cc4c(cc32)OCO4)cc1 | 1.08% | 
Cc1ccc(F)c(S(=O)(=O)NC(=O)C2(C)CCN2C(=O)c2ccco2)c1 (stereo unspecified) | 2.85% | 
CCS(=O)(=O)c1ccc2oc(SCC(=O)N3c4ccccc4CC3C)nc2c1 (stereo unspecified) |  | 5.17 µM (active)
O=C1NC(c2cccc(Cl)c2)Nc2ccccc21 (stereo unspecified) |  | 8.2 µM (active)
COc1cc2[nH]c(O)c(C=O)c2cc1OC | -2.28% | 
COc1ccccc1CCNC(=O)C(=O)NCCC1CCCCN1S(=O)(=O)c1cccs1 (stereo unspecified) | -9.95% | 
CCOC(=O)c1sc(NC(=O)C(CC)Sc2nccn2C)nc1C (stereo unspecified) | -18.2% | 
O=C(C[n+]1ccncc1)c1ccc2c(c1)CCCC2 | 4.87% | 
O=C(CCc1nc(CN2CCN(S(=O)(=O)c3ccc(F)cc3)CC2)no1)N1CCCCC1 | 3.75% | 
Cc1cccc(OCCSc2nc3ccccc3n2CC(=O)N2CCCCC2)c1C | 5.3% | 
O=c1cc(CSc2ncn[nH]2)[nH]c2ccc(F)cc12 | 3.56% | 
Cc1c(NS(=O)(=O)c2ccc(Cl)cc2)c(=O)n(-c2ccccc2)n1C | 21.8% | 
COCCCNCCOCCOc1ccc(Cl)cc1Br | -3.06% | 
COc1ccc(C(=O)Nc2nc(-c3ccc(S(=O)(=O)N4CCOCC4)cc3)cs2)cc1 |  | 16.4 µM (active)
CC1(C(=O)NS(=O)(=O)c2ccccc2)CCN1C(=O)C/C=C/c1ccccc1 (stereo unspecified) | 1.3% | 
CCCNC(=O)c1cc(C2CCCCN2S(=O)(=O)c2ccc(C#N)cc2)on1 (stereo unspecified) | 0.778% | 
N#CCSc1nc2ccc(N3CCOCC3)cc2c(=O)n1CCc1ccccc1 |  | 3.26 µM (active)
O=C(NCCc1cccc(F)c1)C1CC(O)CN1C(=O)Nc1ccccc1 (stereo unspecified) | 23.9% | 
CCOc1ccc(C2C(C(=O)NC)=C(C)Nc3nc4ccccc4n32)cc1OC (stereo unspecified) | -6.45% | 

Compound | activity change, negative = cytotoxicity | Potency
CC(=O)NN=C(C)c1ccc(NC(=O)C2CC2)cc1 | 13.9% | 
CCn1c(SCC(=O)Nc2ccc3c(c2)OCCO3)nc2c(c1=O)SC(C)C2 (stereo unspecified) |  | 4.11 µM (active)
Fc1ccc2[nH]c3c(N4CCN(Cc5ccc6c(c5)OCO6)CC4)ncnc3c2c1 |  | 9.2 µM (active)
O=C(Nc1ccc(-c2nc3ccccc3[nH]2)cc1)c1ccncc1 | 21.2% | 
COc1ccc(S(=O)(=O)N2CCCCC2c2cc(C(=O)NCc3ccc(F)cc3)no2)cc1 (stereo unspecified) | -24.5% | 
CN(CC(=O)O)S(=O)(=O)c1ccc2oc3ccccc3c2c1 | 10.8% | 
CCCCC[C@H](C)N1C[C@@H](COCc2ccccc2)Oc2cc(N3CCC[C@@H]3CO)ccc2S1(=O)=O | 13.8% | 
CC1CCCCN1Cc1c(O)ccc2c(=O)c(-c3cccc(Cl)c3)c(C(F)(F)F)oc12 (stereo unspecified) | 10.4% | 
O=C(Nc1ccc(Br)cc1)c1ccc(Br)c(S(=O)(=O)NCc2ccccc2)c1 |  | 13 µM (active)
CCNC(=O)C1(C)CCCN(C(=O)c2c(C)noc2C)C1 (stereo unspecified) | -1.18% | 
CCOC1=C2[C@H]([C@H]3C(=O)N(c4ccccc4)C(=O)[C@H]3C1)[C@@H](c1ccccc1)N(S(=O)(=O)c1ccc(C)cc1)[C@H]2c1ccccc1 | 9.91% | 
COc1ccc(C(=O)Oc2cc(/C=N/NS(=O)(=O)c3ccc(C)cc3)ccc2OC)cc1 |  | 14.6 µM (active)
CCC(=O)N1Cc2cc(C(=O)NCc3cccc(F)c3)nc(-c3cccc(C4=CCCC4)c3)c2[C@H]1CCO | 5.37% | 
Cc1ccc(C(=O)NC2CCN(C(=O)Nc3ccc(F)cc3)CC2)cc1 | 0% | 
O=c1[nH]nc(CSCc2ccccc2Cl)[nH]1 | 3.22% | 
O=C(Nc1nnc(C2CC2)s1)c1cc(Cl)sc1Cl | 13.8% | 
O=C(Nc1cnn(Cc2ccc(Cl)cc2)c1)C1CCCC1 |  | 20.6 µM (active)
COc1cc(Cn2c3ccc(NC(=O)CC(C)c4ccccc4)cc3c(=O)n2C)ccc1F (stereo unspecified) | -18.4% | 
COc1ccc(CCNC(=O)CCCCn2c(=O)c3ccccc3n(Cc3ccccc3C)c2=O)cc1OC | -3.1% | 
COC(=O)c1cc(NC(=O)c2ccco2)ccc1N1CCOCC1 | -2.65% | 
COc1ccc(C(=O)NNC(=S)NC(=O)c2ccccc2[N+](=O)[O-])cc1 | 0% | 

Compound | activity change, negative = cytotoxicity | Potency
CC(NC(=O)c1ccc(N2CCNCC2)c([N+](=O)[O-])c1)C12CC3CC(CC(C3)C1)C2 (stereo unspecified) | -12.3% | 
CCOc1ccc(NC(=O)C2CCN(S(=O)(=O)c3cc(-c4noc(C)n4)ccc3C)CC2)cc1 | -3.59% | 
Cc1ccc2nc(N3CCN(C(=O)c4ccco4)CC3)sc2c1 | -4.81% | 
CN(C)c1ccnc2sc3c(=O)n(Cc4ccccc4)cnc3c12 |  | 8.2 µM (active)
Cc1ccccc1NC(=O)Cc1nc(COC(=O)C(C)(C)Oc2ccc(Cl)cc2)cs1 | 9.47% | 
CCCCn1nnnc1C1(C)CCC(=O)N1Cc1ccc(OC)c(OC)c1 (stereo unspecified) | -7.85% | 
Cc1ccc(-c2noc(CSc3nnc(-c4cccs4)n3C)n2)cc1 |  | 13 µM (active)
Cc1ccc(OCCC(=O)OCC(=O)N2c3ccccc3NC(=O)C2(C)C)cc1 | 6.74% | 
Cc1ccc(C)c(NC(=O)CCC(=O)NNC(=O)c2cccs2)c1 | 24.8% | 
Cc1ccc(CN2CC(N3CCC(Cc4ccccc4)CC3)CS2(=O)=O)cc1 (stereo unspecified) | -1.68% | 
CC(OC(=O)c1ccc(NC(=O)CC#N)cc1)C(=O)Nc1ccc(S(=O)(=O)N2CCCC2)cc1 (stereo unspecified) | -7.06% | 
Cc1cc2ccccc2n1CCNC(=O)c1ccc(F)cc1 | 0% | 
CCc1nc2c(OCc3cccc(OC)c3)cccn2c1N(C)C(=O)C(C)C | -5.47% | 
Cc1nn(Cc2ccc(Cl)cc2)c(Cl)c1/C=N/NC(=O)CNc1ccccc1F |  | 3.26 µM (active)
CCOC(=O)c1ccc(-c2ccc3ncnc(N(C)Cc4sccc4C)c3c2)o1 | -3.7% | 
O=S1(=O)C[C@@H](N2CCN(CCO)CC2)[C@H](COCc2ccccc2)N1 | -9.39% | 
COc1cccc(NC(=O)CN(C)C(=O)/C=C/c2cn(-c3ccccc3)nc2-c2cccs2)c1 | -25.7% | 
CCC1CCCCN1CCNS(=O)(=O)c1ccc2c(c1)CCN2C(C)=O (stereo unspecified) | -1.68% | 
OC(c1cc(Cl)cc(Cl)c1)c1ncc(-c2ccccc2C(F)(F)F)[nH]1 (stereo unspecified) | 0% | 
